{"source": "PubChem BioAssay", "data": [{"assay": "MM1S cell viability effects, profiling panel, calcein-AM fluorescence, 48 h, basal (AID 1165);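 note: viability of MM1S multiple myeloma cells under basal unstimulated conditions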", "conditions": "higher = more signal", "values": [{"compound": "O=C1C2C=CC(C(O)C(c3ccccc3)c3ccccc3)N(Nc3ccccc3)C2C(=O)N1c1ccccc1", "note": "(stereo not drawn); note: test concentration not given here", "z-score": 0.032}, {"compound": "CC(C)CNC(=O)[C@@]1(C)c2ccccc2C(=O)N(Cc2cc(F)cc(C(F)(F)F)c2)[C@H]1c1ccc(CO)cc1", "z-score": 0.545}, {"compound": "Cc1c(NC(=O)/C(C#N)=C/c2ccc(Cl)cc2)c(=O)n(-c2ccccc2)n1C", "z-score": 0.69}, {"compound": "CN1C(=O)[C@]2(CCS(=O)(=O)c3ccccc3)N=C(c3ccc(OCCCO)cc3)O[C@@H]2c2ccccc21", "z-score": -2.04}, {"compound": "COc1cccc(C[C@H]2C[C@@H](CO[Si](C(C)C)(C(C)C)C(C)C)N3C(=O)[C@@]4(C(C)=O)O[C@@]23[C@@H]2C(=O)N(C)C(=O)[C@@H]24)c1", "z-score": -1.9}, {"compound": "CC(=O)n1cc(C(O)C2C=CC3C(=O)N(c4ccccc4)C(=O)C3N2Nc2ccccc2F)c2ccccc21", "note": "(stereo not drawn)", "z-score": -0.834}, {"compound": "CC=CC(O)C1C=CC2C(=O)N(C)C(=O)C2N1NC(=O)OC(C)(C)C", "note": "(stereo not drawn)", "z-score": -0.354}]}, {"assay": "basal RPMI8226 viability, no added stimulus, profiling panel, cell-based, calcein-AM fluorescence, 48 h, PK04 Diversity Set (AID 1166);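 note: cells grown under basal conditions without added stimulus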", "conditions": "RPMI8226 myeloma viability, higher = more signal", "values": [{"compound": "CCCCC(=C=CC[C@@H](O)c1cccc(OCCO)c1)CCO", "z-score": 0.0922}, {"compound": "C=CCOC(=O)[C@@H]1[C@H]2C(=O)O[C@H](c3ccccc3)[C@H](c3ccccc3)N2[C@H](c2ccc(OCCOC(=O)[C@H]3C[C@H]4C(=O)NCC(=O)N4[C@H]3c3ccc(O)cc3)cc2)[C@@]12C(=O)Nc1ccc(I)cc12", "z-score": -0.0622}, {"compound": "CN1C=C(C(=O)OCCS(C)(=O)=O)C(C(=O)OCCS(C)(=O)=O)=CC(CCCO)=CC1c1ccc(CN2CCCC2)cc1", "note": "(stereo not drawn)", "z-score": -0.268}, {"compound": "COCCOC(=O)N1C(=O)[C@@]2(c3cc(C#CC4(O)CCCCCC4)ccc31)[C@H](C(=O)N1CCc3cc(OC)c(OC)cc3C1)[C@H]1C(=O)O[C@H](c3ccccc3)[C@H](c3ccccc3)N1[C@@H]2c1ccc(O)cc1", "z-score": -0.964}, {"compound": "O=C1O[C@@H](c2ccccc2)[C@@H](c2ccccc2)N2[C@@H](c3ccc(OCCO)cc3)[C@]3(C(=O)Nc4ccc(C#CCCO)cc43)[C@@H](C(=O)Nc3nc4ccccc4s3)[C@H]12", "z-score": -0.0767}, {"compound": "COCCCNC(=O)[C@@H]1c2ccccc2C(=O)N(C2CCCCC2)[C@H]1c1ccc(CO)cc1", "z-score": -0.559}, {"compound": "C=CC[C@]1(C(=O)NCc2ccccc2)COC(c2ccc(OCCCO)cc2)=N1", "z-score": -0.953}, {"compound": "CN(C)CCCNC(=O)[C@@]1(Cc2ccccc2I)c2ccccc2C(=O)N(Cc2ccccc2)[C@H]1c1ccc(CO)cc1", "z-score": -3.31}, {"compound": "COc1cccc(OC)c1C(=O)O[C@H]1[C@@H]2OC(=O)[C@H](Cc3cccc(Br)c3)C/C=C/C[C@@H](Cc3cccc(Br)c3)C(=O)O[C@H]2[C@@H](OC)O[C@@H]1CO", "z-score": -3.88}, {"compound": "[N-]=[N+]=NCc1ccccc1C[C@]1(C(=O)NCc2ccccc2)N=C(c2ccc(OCCCO)cc2)O[C@H]1c1ccccc1CN=[N+]=[N-]", "z-score": -1.69}, {"compound": "COCCOC(=O)N1C(=O)[C@@]2(c3cc(C#Cc4ccc(OC)cc4)ccc31)[C@H](c1ccc(OCCO)cc1)N1[C@H](c3ccccc3)[C@H](c3ccccc3)OC(=O)[C@H]1[C@@H]2C(=O)N1CCCCCCC1", "z-score": 0.81}, {"compound": "Cc1ccc(S[C@]2(C(=O)NC3CC3)CC(=O)N(Cc3cc(C(F)(F)F)cc(C(F)(F)F)c3)[C@@H]2c2ccc(CO)cc2I)cc1", "z-score": -1.81}, {"compound": "CC1(C)OC[C@@]23C=C(Br)[C@@H](C[C@H]12)[C@@]1(CO1)C3=O", "z-score": -0.215}, {"compound": "CCOC(=O)C1=CC[C@@H](c2ccccc2)N(S(=O)(=O)c2ccc(C)cc2)[C@H]1C#N", "z-score": -2.32}, {"compound": "COc1ccccc1CN1C(=O)c2ccccc2[C@](Cc2ccccc2I)(C(=O)NCCCN(C)C)[C@@H]1c1ccc(CO)cc1", "z-score": -4.39}, {"compound": "CCCC=C(CCC)[C@@H](NC(=O)c1ccco1)c1ccc(C(=O)OC)cc1", "z-score": -4.76}, {"compound": "CC(C)(C)OC(=O)CC[C@]1(C(N)=O)N=C(c2ccc(OCCCO)cc2)O[C@H]1c1ccccc1CN=[N+]=[N-]", "z-score": -0.387}, {"compound": "COc1ccc(NN2C(C(O)c3cc(C(F)(F)F)cc(C(F)(F)F)c3)C=CC3C(=O)N(C4CCCCC4)C(=O)C32)cc1", "note": "(stereo not drawn)", "z-score": -1.31}, {"compound": "COc1ccc(CCNC(=O)[C@@]2(C)c3ccccc3C(=O)N(Cc3cc(C(F)(F)F)cc(C(F)(F)F)c3)[C@H]2c2ccc(CO)cc2)cc1", "z-score": -3.99}, {"compound": "CC(C)C(=C=CC[C@@H](O)c1ccc(OCCO)cc1)CCO", "z-score": 0.991}, {"compound": "C=CCC(OC(C)=O)[C@@H]1[C@@H](N(Cc2cc3ccccc3o2)C(=O)c2ccc(-c3ccccc3)cc2)c2cc(OCCCO)ccc2N1C(=O)c1ccc2ccccc2n1", "note": "(stereo partly drawn)", "z-score": -0.11}]}]}
